Assay results: PubChem BioAssay (EPA / NIEHS)
The source made the active and inactive calls. Rule for the calls: active = hit-call score of the fitted dose curve at least 0.9, where 1 is the maximum; inactive = score below 0.9.

Legend:
[1] = ATG_CRE_CIS: Attagene CIS-FACTORIAL HepG2 Assay for human cAMP Responsive Element (CRE) binding protein 3 (AID 2282926); settings: HepG2 CRE cis-reporter, Attagene multiplexed mRNA; actives raise or lower the signal
Method in brief: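 Liver-derived HepG2, transfected with a CRE-containing reporter panel, exposed 24 h; transcript levels sized and quantified by capillary electrophoresis of labelled amplicons; signal changes either way referenced to vehicle.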

[2] = molecular target: CCAAT/enhancer-binding protein beta (Homo sapiens) (UniProt P17676); experiment: ATG_C_EBP_CIS: Attagene CIS-FACTORIAL HepG2 Assay for human CCAAT/Enhancer Binding Protein (C/EBP) beta (AID 2282927); settings: HepG2 Attagene cis-factorial transcription factor reporter; actives raise or lower the signal
Method in brief: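 Transiently transfected HepG2 (MRTU library, endogenous TF-driven promoters); 24 h dosing; total RNA → oligo(dT) RT → PCR → 6-FAM primer extension → HpaI digest → CE; fit bidirectionally vs DMSO.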

[3] = ATG_CMV_CIS: Attagene CIS-FACTORIAL HepG2 Assay for human CMV (Internal Marker) (AID 2282928); settings: HepG2 CMV promoter reporter, transcription factor profiling; actives raise or lower the signal;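 note: endpoint acts as a background internal control marker rather than a target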
Method in brief: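 Bidirectional fits against DMSO are applied to reporter mRNA, read by RT-PCR with capillary electrophoresis, from HepG2 cells exposed 24 h. The endpoint serves as an internal CMV background marker within the cis-factorial reporter panel.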

[4] = ATG_DR4_LXR_CIS: Attagene CIS-FACTORIAL HepG2 Assay for human Liver X Receptor (LXR), DR4 submotif (AID 2282929); settings: HepG2 Attagene DR4 cis-reporter, mRNA transcription; actives raise or lower the signal
Method in brief: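 Total RNA from 24 h-treated, MRTU-transfected HepG2 cells underwent reverse transcription, PCR, fluorescent primer extension and restriction digestion before capillary electrophoresis. Both increases and decreases in reporter signal were fitted against DMSO.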

[5] = molecular target: Aryl hydrocarbon receptor (Homo sapiens) (UniProt P35869); experiment: ATG_Ahr_CIS: Attagene CIS-FACTORIAL HepG2 Assay for human Aryl Hydrocarbon Receptor (Ahr) (AID 2282930); settings: HepG2 AhR cis-factorial reporter transcription; actives raise or lower the signal
Method in brief: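 Read-out: reporter mRNA quantified by RT-PCR with fluorescent primer extension and capillary electrophoresis. Human HepG2 liver cells carried transfected cis-promoter reporter units and were exposed to chemical for 24 h; gain or loss fitted relative to DMSO.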

[6] = ATG_AP_1_CIS: Attagene CIS-FACTORIAL HepG2 Assay for human Activator Protein 1 (AP-1) (AID 2282931); settings: HepG2 Attagene cis-factorial AP-1 reporter mRNA; actives raise or lower the signal
Method in brief: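 HepG2, transient cis-reporter transfection; 24 h; readout RT-PCR/CE fluorescence; DMSO baseline, gain and loss fitted.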

[7] = ATG_BRE_CIS: Attagene CIS-FACTORIAL HepG2 Assay for human Bone Morphogenetic Protein (BMP) Response Element (BRE) (AID 2282933); settings: HepG2 BMP response element reporter, Attagene transcription factor profiling; actives raise or lower the signal
Method in brief: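 Read-out: reporter mRNA induction quantified by RT-PCR and capillary electrophoresis after 24 h chemical exposure of transfected HepG2 cells. Endogenous factor activity on the BMP response element; gain or loss fitted against DMSO baseline.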

[8] = ATG_E_Box_CIS: Attagene CIS-FACTORIAL HepG2 Assay for human Enhancer Box (E-box) (AID 2282936); settings: HepG2 E-box cis-reporter transcription, actives raise or lower the signal
Method in brief: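 In this cell-based setup, HepG2 cells bearing transfected promoter-driven reporter units were exposed to chemicals for 24 h; reporter transcripts were amplified, 6-FAM-labelled, cut with HpaI and sized by capillary electrophoresis.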

[9] = ATG_M_61_CIS: Attagene CIS-FACTORIAL HepG2 Assay for M61 Transcription Factor (Internal Marker) (AID 2282937); settings: HepG2 Attagene CIS-FACTORIAL M61 internal marker reporter; actives raise or lower the signal
Method in brief: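 Transfect HepG2 with MRTUs; dose 24 h; isolate RNA; reverse-transcribe with DNase I treatment; PCR-amplify, FAM-label and cut with HpaI for 2 h at 37 C; resolve by CE. Bidirectional fitting against DMSO.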

[10] = ATG_EGR_CIS: Attagene CIS-FACTORIAL HepG2 Assay for human Early Growth Response 1 (EGR1) (AID 2282938); settings: HepG2 Attagene CIS-FACTORIAL EGR reporter mRNA; actives raise or lower the signal
Method in brief: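 After a 24 h treatment of transiently transfected HepG2 cells, total RNA was reverse-transcribed and reporter sequences PCR-amplified, labelled and run on capillary electrophoresis. Reporters sit under cis-regulatory promoters sensing endogenous factors.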

[11] = ATG_M_19_CIS: Attagene CIS-FACTORIAL HepG2 Assay for M19 Transcription Factor (Internal Marker) (AID 2282939); settings: HepG2 Attagene CIS-FACTORIAL M19 internal marker reporter; actives raise or lower the signal
Method in brief: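 Readout: fluorescent reporter-transcript fragments by capillary electrophoresis after RT-PCR. Human HepG2 liver cells carried transfected MRTU constructs reporting endogenous transcription-factor activity; exposure 24 h. Gain or loss of signal fitted relative to DMSO.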

[12] = ATG_ERE_CIS: Attagene CIS-FACTORIAL HepG2 Assay for Estrogen Response Element (ERE) (AID 2282940); settings: HepG2 ERE cis-reporter, Attagene RNA transcript; actives raise or lower the signal
Method in brief: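 Readout: reporter mRNA induction by RT-PCR, FAM-labelled primer extension, HpaI digestion and capillary electrophoresis, 24 h after dosing transfected HepG2 cells. Endogenous transcription factors act on cis-element-regulated reporters. Gain or loss fitted against DMSO.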

[13] = ATG_Ets_CIS: Attagene CIS-FACTORIAL HepG2 Assay for human Erythroblast Transformation Specific (ETS) (AID 2282941); settings: HepG2 ETS cis-reporter transcription, actives raise or lower the signal
Method in brief: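 Endogenous transcription factor activity read as reporter mRNA via RT-PCR and capillary electrophoresis, with gain or loss fitted bidirectionally against DMSO. Human HepG2 liver cells, transiently transfected CIS reporter constructs, 24 h exposure.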

[14] = molecular target: Hepatocyte nuclear factor 3-beta (Homo sapiens) (UniProt Q9Y261); experiment: ATG_FoxA2_CIS: Attagene CIS-FACTORIAL HepG2 Assay for human Forkhead box A2 (FOXA2) (AID 2282942); settings: HepG2 cis-reporter transcription factor activity, 24 h; actives raise or lower the signal
Method in brief: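 24 h dosing of HepG2 bearing cis-reporter constructs; mRNA readout by RT-PCR/CE fluorescence; bidirectional fit, DMSO baseline.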

[15] = ATG_FoxO_CIS: Attagene CIS-FACTORIAL HepG2 Assay for human Forkhead box O (FoxO) (AID 2282943); settings: HepG2 Attagene cis-reporter, FoxO element, mRNA; actives raise or lower the signal
Method in brief: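 Read-out: fluorescence of 6-FAM-labelled reporter cDNA fragments resolved by capillary electrophoresis. Transiently transfected HepG2 cells were dosed for 24 h; activity fitted in both directions relative to DMSO controls.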

[16] = ATG_GATA_CIS: Attagene CIS-FACTORIAL HepG2 Assay for human GATA Binding Protein (AID 2282944); settings: HepG2 GATA cis-element reporter, Attagene multiplex mRNA; actives raise or lower the signal
Method in brief: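 Read-out: fluorescent reporter mRNA fragments resolved by capillary electrophoresis after RT-PCR. Human liver HepG2 cells carried transiently transfected cis-regulated reporter constructs; chemicals incubated 24 h; gain or loss of signal fitted relative to DMSO.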

[17] = ATG_AP_2_CIS: Attagene CIS-FACTORIAL HepG2 Assay for human Activator Protein 2 (AP-2) (AID 2282932); settings: HepG2 AP-2 cis-reporter, Attagene transcription factor profiling; actives raise or lower the signal
Method in brief: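 Liver-derived HepG2 line, cis-reporter system measuring endogenous factors; 24 h dosing; reporter mRNA detected by fluorescent RT-PCR and capillary electrophoresis.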

[18] = molecular target: Transcription factor E2F1 (Homo sapiens) (UniProt Q01094); experiment: ATG_E2F_CIS: Attagene CIS-FACTORIAL HepG2 Assay for human E2F Transcription Factor 1 (AID 2282935); settings: HepG2 Attagene cis-reporter, E2F reporter RNA transcripts; actives raise or lower the signal
Method in brief: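 Liver-derived HepG2 cells expressing transfected promoter-driven reporter units received test chemical for 24 hours. Signal gains or losses were fitted bidirectionally against DMSO.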

[19] = ATG_GLI_CIS: Attagene CIS-FACTORIAL HepG2 Assay for human Zinc Finger Protein GLI1 (AID 2282945); settings: HepG2, Attagene cis-factorial reporter mRNA, GLI element; actives raise or lower the signal
Method in brief: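 Transiently transfected HepG2 cells report endogenous transcription factor activity via cis-element-driven reporter units. After 24 h compound exposure, reporter mRNA was measured by RT-PCR with capillary electrophoresis; bidirectional fitting against DMSO baseline.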

[20] = molecular target: Retinoic acid receptor alpha (Homo sapiens) (UniProt P10276); experiment: ATG_DR5_RAR_CIS: Attagene CIS-FACTORIAL HepG2 Assay for human Retinoic Acid Receptor Alpha (RARE), DR5 submotif (AID 2282934); settings: HepG2 Attagene cis-factorial RARE DR5 reporter, mRNA; actives raise or lower the signal
Method in brief: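 Read-out: DR5-driven reporter transcript measured by RT-PCR, 6-FAM primer extension, HpaI digest and capillary electrophoresis. Human HepG2 liver cells carry transiently transfected cis-element reporter constructs; dosing lasts 24 h. Gain or loss of signal fitted against DMSO baseline.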

Measured: AC50

Sequence of Hepatocyte nuclear factor 3-beta (Homo sapiens) (Q9Y261 whole entry, looked up): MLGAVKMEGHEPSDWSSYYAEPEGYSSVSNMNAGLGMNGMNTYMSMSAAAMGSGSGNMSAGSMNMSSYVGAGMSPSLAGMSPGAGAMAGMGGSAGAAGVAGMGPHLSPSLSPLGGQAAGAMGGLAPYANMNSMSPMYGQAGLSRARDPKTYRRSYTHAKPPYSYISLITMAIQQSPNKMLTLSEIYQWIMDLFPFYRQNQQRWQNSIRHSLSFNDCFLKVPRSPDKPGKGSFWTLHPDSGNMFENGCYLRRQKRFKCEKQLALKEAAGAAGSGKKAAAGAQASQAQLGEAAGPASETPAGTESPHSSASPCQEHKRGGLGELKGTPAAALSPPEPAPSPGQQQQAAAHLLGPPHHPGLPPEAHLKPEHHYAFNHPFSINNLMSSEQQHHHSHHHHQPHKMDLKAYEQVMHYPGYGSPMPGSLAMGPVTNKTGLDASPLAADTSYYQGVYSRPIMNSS
Sequence of Transcription factor E2F1 (Homo sapiens) (Q01094 whole entry, looked up): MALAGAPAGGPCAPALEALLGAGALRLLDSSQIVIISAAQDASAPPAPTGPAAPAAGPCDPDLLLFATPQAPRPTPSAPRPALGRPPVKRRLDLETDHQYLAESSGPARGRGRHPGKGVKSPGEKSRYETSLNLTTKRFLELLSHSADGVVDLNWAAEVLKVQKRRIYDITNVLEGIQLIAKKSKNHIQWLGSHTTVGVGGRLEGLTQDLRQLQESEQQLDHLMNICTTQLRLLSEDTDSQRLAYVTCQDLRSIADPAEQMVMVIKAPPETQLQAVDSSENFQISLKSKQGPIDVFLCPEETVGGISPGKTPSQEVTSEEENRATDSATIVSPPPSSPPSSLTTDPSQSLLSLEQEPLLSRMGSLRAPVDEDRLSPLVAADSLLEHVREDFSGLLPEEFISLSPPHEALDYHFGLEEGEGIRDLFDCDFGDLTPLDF
Sequence of Aryl hydrocarbon receptor (Homo sapiens) (P35869 whole entry, looked up): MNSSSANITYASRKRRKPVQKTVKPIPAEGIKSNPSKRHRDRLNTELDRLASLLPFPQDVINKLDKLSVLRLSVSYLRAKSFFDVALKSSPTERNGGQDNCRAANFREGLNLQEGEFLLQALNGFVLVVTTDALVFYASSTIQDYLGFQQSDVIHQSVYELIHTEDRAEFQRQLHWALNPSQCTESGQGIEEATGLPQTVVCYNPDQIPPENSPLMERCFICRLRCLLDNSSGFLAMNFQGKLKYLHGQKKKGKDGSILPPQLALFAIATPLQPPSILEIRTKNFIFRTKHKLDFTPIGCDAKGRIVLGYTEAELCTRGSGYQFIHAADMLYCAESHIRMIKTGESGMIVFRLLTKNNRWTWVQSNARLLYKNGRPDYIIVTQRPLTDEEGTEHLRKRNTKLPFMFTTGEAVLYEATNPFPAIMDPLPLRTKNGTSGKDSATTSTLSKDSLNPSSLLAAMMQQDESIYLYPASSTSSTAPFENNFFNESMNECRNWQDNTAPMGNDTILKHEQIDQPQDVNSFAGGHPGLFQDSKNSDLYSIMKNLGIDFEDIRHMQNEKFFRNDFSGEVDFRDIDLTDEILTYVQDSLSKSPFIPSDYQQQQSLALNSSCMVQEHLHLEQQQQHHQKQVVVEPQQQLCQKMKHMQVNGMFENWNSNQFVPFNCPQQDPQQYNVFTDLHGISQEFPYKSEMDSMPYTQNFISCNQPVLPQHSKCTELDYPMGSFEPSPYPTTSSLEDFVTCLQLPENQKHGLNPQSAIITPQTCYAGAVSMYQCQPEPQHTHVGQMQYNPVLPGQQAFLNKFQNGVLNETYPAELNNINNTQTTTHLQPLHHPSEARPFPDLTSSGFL
Sequence of CCAAT/enhancer-binding protein beta (Homo sapiens) (P17676 whole entry, looked up): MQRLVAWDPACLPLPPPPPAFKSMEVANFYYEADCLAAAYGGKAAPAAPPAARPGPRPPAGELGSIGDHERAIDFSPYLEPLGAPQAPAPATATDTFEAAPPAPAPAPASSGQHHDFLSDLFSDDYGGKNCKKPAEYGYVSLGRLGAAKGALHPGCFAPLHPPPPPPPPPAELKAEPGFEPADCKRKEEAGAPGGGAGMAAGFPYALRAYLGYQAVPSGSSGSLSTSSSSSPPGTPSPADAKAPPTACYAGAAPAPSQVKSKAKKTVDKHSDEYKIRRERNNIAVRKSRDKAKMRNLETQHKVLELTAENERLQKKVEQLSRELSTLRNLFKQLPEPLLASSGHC
Sequence of Retinoic acid receptor alpha (Homo sapiens) (P10276 whole entry, looked up): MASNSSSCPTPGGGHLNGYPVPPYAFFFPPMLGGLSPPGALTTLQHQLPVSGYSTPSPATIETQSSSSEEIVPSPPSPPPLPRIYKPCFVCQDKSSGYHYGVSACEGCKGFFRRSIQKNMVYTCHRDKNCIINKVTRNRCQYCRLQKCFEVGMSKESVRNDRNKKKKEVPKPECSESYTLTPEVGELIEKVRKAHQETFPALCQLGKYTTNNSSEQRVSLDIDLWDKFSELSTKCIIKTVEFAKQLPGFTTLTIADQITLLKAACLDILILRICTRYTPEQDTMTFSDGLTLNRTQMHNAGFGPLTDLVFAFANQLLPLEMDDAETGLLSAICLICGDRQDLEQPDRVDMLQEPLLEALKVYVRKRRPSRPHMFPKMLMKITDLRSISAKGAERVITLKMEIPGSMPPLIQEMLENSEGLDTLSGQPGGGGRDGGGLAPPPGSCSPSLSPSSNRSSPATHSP

Cc1ccc(S)cc1
inactive: [1] | [2] | [5] | [8] | [9] | [10] | [11] | [12] | [13] | [14] | [15] | [16]
active: [3] 34.4 µM | [4] 59.7 µM | [6] 119 µM | [7] 100 µM

CC(C)(C#N)c1cc(Cn2cncn2)cc(C(C)(C)C#N)c1
inactive: [1] | [2] | [3] | [4] | [5] | [17] | [7] | [18] | [8] | [9] | [10] | [11] | [13] | [14] | [15] | [16] | [19]

CN(C)C(=N)N=C(N)N
inactive: [1] | [2] | [3] | [4] | [5] | [17] | [7] | [20] | [18] | [8] | [9] | [10] | [13] | [14] | [15] | [16] | [19]

CC(=O)C(C)=O
inactive: [1] | [2] | [4] | [5] | [17] | [18] | [8] | [9] | [10] | [11] | [13] | [15] | [16] | [19]
active: [3] 40.6 µM

CCCCC[Si](OCC)(OCC)OCC
inactive: [1] | [2] | [3] | [4] | [6] | [17] | [7] | [20] | [18] | [8] | [9] | [10] | [11] | [13] | [14] | [15] | [16] | [19]

NC(N)=NC(=O)c1nc(Cl)c(N)nc1N
inactive: [1] | [2] | [3] | [5] | [17] | [7] | [18] | [8] | [9] | [10] | [11] | [12] | [13] | [14] | [15] | [19]
active: [4] 149 µM
